WRN helicase inh: inhibitors of human WRN helicase | 360,000 compounds, 0.46% hits | Q14191 | WRN helicase unwinding, fluorescent forked duplex, kinetic | Potency, µM (top dose mostly 114 µM), without a hit: top-dose activity change, negative = inhibition, hits mostly inhibitors; also: potency is read from the fitted curve at half-maximal effect; nearly all actives have a fitted effect of over 55% in size
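Fluorescence dequenching readout, ex 525 nm/em 598 nm, kinetic mode: forked duplex DNA (100 nM final) with adjacent fluorophore and quencher unwound by WRN (20 nM final) with 2 mM ATP. Compound preincubation 15 min, room temperature.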
USP1-UAF1 inh: inhibitors of human USP1/UAF1 deubiquitinase; O94782; recombinant USP1/UAF1, Ub-Rhodamine cleavage fluorescence; Potency, µM (titrated, usually from 57.1 µM), for the others: top-dose activity change, negative = inhibition, most hits filed as inhibitors; 390,000 compounds, 0.23% hits; AID 743255; also: potency is read from the fitted curve at half-maximal effect; nearly all actives have a fitted effect of over 60% in size
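1 nM enzyme complex + cpd, 15 min RT; start with Ub-Rho 150nM final; kinetic fluorescence ex 480/em 540, 6 reads q60 s. Buffer 50mM HEPES pH 7.8, 0.5mM EDTA, 0.1 mg/ml BSA, 1mM TCEP, 0.01% Tween-20.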
PI5P4Ka inh: inhibitors of human PI5P4K alpha | PI5P4Kalpha enzyme, ADP-Glo luminescence, 60 min; hits give low values | max response, % | 330,000 compounds, 1.2% hits | AID 652105; active = max response of -50% or lower; inconclusive = between -30% and -50%; inactive = -30% or higher; also: value at the top dose of about 77 µM
Target sequence (P48426 whole entry, looked up): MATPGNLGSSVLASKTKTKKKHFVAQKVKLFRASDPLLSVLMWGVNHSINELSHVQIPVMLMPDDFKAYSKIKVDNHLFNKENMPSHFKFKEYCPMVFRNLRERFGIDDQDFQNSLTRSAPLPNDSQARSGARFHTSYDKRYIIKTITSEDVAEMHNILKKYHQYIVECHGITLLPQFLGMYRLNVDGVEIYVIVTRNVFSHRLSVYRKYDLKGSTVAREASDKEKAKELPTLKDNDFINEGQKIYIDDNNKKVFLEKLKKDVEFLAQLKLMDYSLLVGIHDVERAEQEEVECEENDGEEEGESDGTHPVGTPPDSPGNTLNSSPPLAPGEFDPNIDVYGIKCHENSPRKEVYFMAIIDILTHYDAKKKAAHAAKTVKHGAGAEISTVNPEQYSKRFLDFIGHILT
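Reactions run in 0.038 M HEPES pH 7.4, 0.28 mM EGTA, 0.1% CHAPS and 5% DMSO, with PI5P4Kalpha, substrate, compound and 5 microM ATP final, one hour at room temperature. Readout is ADP-Glo luminescence.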
USP2a block: inhibitors of human ubiquitin-specific protease USP2a | Potency, µM (top dose mostly 38.3 µM), for inactives: at the highest dose activity change, negative = inhibition, usual class: inhibitors | O75604 | USP2 core, Ub-CHOP2 coupled fluorogenic reporter, 485/531 | AID 463254 | 330,000 compounds, 0.01% hits;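 also: potency is read from the fitted curve at half-maximal effect; plate controls were DMSO wells for no effect and full inhibition by NEM control for full effect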
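Cell-free coupled assay: 10nM USP2 core preincubated 30min RT with compound in Tris-HCl pH 8.0/CaCl2/CHAPS buffer, then 25nM Ub-CHOP2 and 25nM reporter substrate; fluorescence (Ex 485/Em 531) read after 60min RT, normalized to NEM inhibition, concentration-response curves fitted.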
PLK1 PBD inh: inhibitors of human PLK1 polo-box domain binding. P53350. Plk1 PBD binding of FITC phosphopeptide, fluorescence polarization. Potency, µM, without a hit: max response, negative = inhibition, most hits filed as inhibitors. 360,000 compounds, 2.8% hits; also: potency is read from the fitted curve at half-maximal effect; series mostly up to about 57 µM; nearly all actives have a fitted effect of over 65% in size
* = called active by the depositor; u = inconclusive; x = no result shown; [ ] = dose if it differs, or a comment. In the library only some 3.3% were active in any assay of this set; here they are far more common. Unless noted, calls follow the shape of the dose curve; as a rule, active = well fitted curve in the direction sought with a large enough effect; inconclusive = small, poorly fitted or top-dose-only effect, or another doubt; inactive = no such curve, though single readings can be large; an effect the other way counts as inactive or inconclusive. Unless noted, % is scaled to controls: 0 for no effect and ±100 for the full control effect.

SMILES	WRN helicase inh	USP1-UAF1 inh	PI5P4Ka inh	USP2a block	PLK1 PBD inh
NS(=O)(=O)c1ccc(N=Nc2c(O)c(C(=O)O)cc3ccccc23)cc1	-9%[11.6 µM]	-10%	-95*	u	0%
CC(Sc1nnc2ccc3ccccc3n12)C(=O)Nc1ccc(Cl)cc1 (stereo unspecified)	x	-5%	x	x	x
COc1ccc(-c2nc(CCNC(=O)c3ccccc3)cs2)cc1OC	x	-30%	x	x	x
NC(=O)c1ccc(NC(=O)c2cncn2-c2ccccc2)cc1	15%	-11%	-1	3%	24µM*
O=C(CSc1nnc(CNC(=O)c2ccccc2)n1-c1cccc(Cl)c1)Nc1ccccc1F	x	-3%	x	x	x
COc1ccc(N=C2NC(=O)S/C2=C\c2ccc(N(C)C)cc2)cc1	u	25µM*	-6	-1%	u
COc1ccc([C@]23Cc4cc(OC)c(OC)cc4C(O2)C2=C(CC(C)(C)CC2=O)O3)cc1	x	x	x	-1%[7.66 µM]	x
O=C(Nc1ccccn1)C(=O)Nc1ccccn1	-12%	-8%	-20	-2%	-5%
CC(C)(CNC(=O)c1cccc(S(=O)(=O)Nc2ccc(SC(F)F)cc2)c1)N1CCOCC1	0%	0%	8	x	13µM*
C=CCOn1c(=O)c(-c2ccc(OC)cc2)[n+]([O-])c2ccccc21	-7%	-21%	0	1%	12µM*
COc1ccccc1-n1c(CNC(=O)c2ccco2)nnc1SCC(=O)Nc1ccc(F)cc1	10%	-9%	-2	-5%	-7%
O=c1[nH]c(-c2ccc(F)cc2)nc2c1sc(=S)n2-c1ccccc1	-35%	0%	1	1%	u
Cc1cccc(CNC(=O)CCCN2C(=O)c3cccnc3Oc3ccccc32)c1	x	-8%	x	x	x
CC[n+]1cccc(-c2nc3ccccc3s2)c1	4%	-17%	-7	-2%	27µM*
O=C(CSc1ccccc1)Nc1ccc(S(=O)(=O)NCC2CCCO2)cc1 (stereo unspecified)	-2%	-14%	x	1%	24µM*
CCOc1ccc2[nH]cc(C(=O)NCc3ccc(F)cc3)c(=O)c2c1	-1%	4%	9	0%	-15%
Cc1ccc2[nH]c(=O)c3cc(C(=O)NCc4cccc(Cl)c4)sc3c2c1	x	-10%	x	x	x
c1ccc2oc(-c3nn4c(Cn5cnc6ccccc65)nnc4s3)cc2c1	-5%	-21%	-2	x	u
CCOCCCN1C(=O)CN(C2CCCCCC2)C(=O)C1c1ccc(OC(C)C)c(OC)c1 (stereo unspecified)	x	-10%	x	x	x
CN(C)c1nc(=NCc2ccco2)ss1	6%	-26%	-12	-5%	2.7µM*
Cc1ccc2[nH]cc(C(=O)CCl)c2c1	-7%	-19%	7	-1%	15µM*
CC1CCc2ccccc2N1C(=O)c1cccs1 (stereo unspecified)	8%	-12%	-3	-2%	21µM*
CCOC(=O)N1CCN(Cc2nc3cc(NC(=O)C(C)C)ccc3n2C(C)C)CC1	x	14%	x	x	x
Cc1ccccc1-c1noc(-c2cccnc2N2CCN(c3ccccc3)CC2)n1	x	-24%	x	x	x
CC(=O)Nc1ccc(S[C@@H](CCN2CC[C@H](C(C)(C)C)CCC2=O)c2ccccc2)cc1	-11%	-15%	-24	0%	8.4µM*
SMILES	WRN helicase inh	USP1-UAF1 inh	PI5P4Ka inh	USP2a block	PLK1 PBD inh
COc1ccc(N2CCN(S(=O)(=O)CCNC(=O)c3ccc(C(F)(F)F)cc3)CC2)cc1	x	-20%	x	x	x
S=C(Nc1ccc(Cl)c(Cl)c1)N1CCN(c2ccccn2)CC1	-7%	-16%	-4	-1%	-16%
COc1ccc2c(c1)c1c(c(=O)n(Cc3ccccc3)c(=O)n1CC(=O)Nc1ccc(C)cc1C)n2C	x	-16%	x	x	x
O=C(O)c1cnc(-c2ccccc2)nc1Sc1ccc(Cl)cc1Cl	3%	-21%	x	0%	27µM*
O=C(O)c1cc(NC(=O)c2ccc([N+](=O)[O-])cc2)cc(NC(=O)c2ccc([N+](=O)[O-])cc2)c1	-2%[11.6 µM]	-17%	-4	1%	u
CCNc1cc2n(c(=O)n1)CCc1cc(OC)c(OC)cc1-2	-13%	-13%	x	0%	0%
COc1ccc(-n2c(SCc3ccccc3F)nc3c([nH]c4ccccc43)c2=O)cc1OC	x	-18%	x	x	x
CCOc1ccccc1N1CC(C(=O)N2CCc3ccccc32)CC1=O (stereo unspecified)	5%	-7%	-3	2%	-1%
CCOc1ccc(-c2csc(N)c2C(=O)OC)cc1	2%	-21%	-3	-1%	7.9µM*
CCCSCCCNC(=O)C1CCN(C(=O)c2cnn(-c3ccccc3)c2-n2cccc2)CC1	x	0%	x	x	x
CCN(CC)CCOc1ccc2c(c1)C(=NO)c1cc(OCCN(CC)CC)ccc1-2	35µM*	5%	x	4%	-7%
Cc1cccc(C)c1NC(=O)COC(=O)c1cc(=O)c2ccccc2o1	-4%	-3%	-6	10%	21µM*
N#Cc1nc(COc2ccccc2)oc1N1CCN(Cc2ccccc2)CC1	-5%	-23%	7	3%	30µM*
COc1ccccc1CNS(=O)(=O)c1ccc2c(c1)CC(C)N2C(C)=O (stereo unspecified)	x	-18%	x	x	x
O=C1NC2(CCCCC2)C(=O)N1/N=C/c1ccc(O)cc1O	-5%	2%	-20	1%	21µM*
COc1ccc(CC(=O)Nc2c(C(=O)Nc3ccccc3F)oc3ccccc23)cc1	x	-14%	x	x	x
CCCc1cc(=O)[nH]c(SCC(=O)N2CCCc3ccccc32)n1	8%	-8%	5	0%	21µM*
Cc1c(CC(=O)N[C@H](C(=O)O)C(C)C)c(=O)oc2cc3c(cc12)CCC(C)(C)O3	-32%	-19%	-23	2%	21µM*
COc1ccc(-c2onc3ccc(C(=O)/C=C/N(C)C)cc23)cc1	-32%	u	-78*	3%	-11%
COc1ccccc1C(=O)NCc1nc2cccnc2n1Cc1ccc(F)cc1	x	1%	x	x	x
O=C(O)c1ccc(NC2=Nc3cccc4cccc2c34)cc1	6%	-3%	u	-3%	38µM*
CC(=O)c1ccc(Sc2nnc(C)s2)c([N+](=O)[O-])c1	0%	-23%	0	3%	-11%
CN(C)S(=O)(=O)c1cccc(NC(=S)NNC(=O)c2cc3ccccc3cc2O)c1	-31%	-26%	-60*	u	24µM*
COc1cccc(NC(=S)N2CCN(c3ccccn3)CC2)c1	2%	-15%	-9	5%	27µM*
O=C(NCCCN1CCN(CCCNC(=O)c2ccccc2F)CC1)c1ccccc1F	-8%	-8%	-2	-1%	0%
CCOn1c(=O)c(-c2cc3ccccc3o2)[n+]([O-])c2ccccc21	0%	4%	8	0%	30µM*
O=C1N=C(N2CCOCC2)S/C1=C/c1ccc(-c2ccc(F)cc2)o1	-1%	-20%	-5	-2%	-4%
